Hit rate of the full screen: of about 62,000 compounds, about 40 (0.06%) were called active. Rule as the data show it: active = inhibition above about 22% (passing the limit was not always enough); inconclusive = no clear call, values can overlap the other calls. For the sample, actives were picked, then their nearest neighbours and some compounds at random.
Molecular target: Cathepsin B (Homo sapiens) (UniProt P07858)
Experiment: human cathepsin B blockade, pooled library – biochemical, compound mixtures, AMC fluorescence, primary screen (AID 488);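 also: 0% = enzyme without compound and 100% = no enzyme blank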
Conditions: Purified cathepsin B, AMC dipeptide fluorescence, stronger effect = higher value,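 ten-compound pools at 5 µM per compound and 50 µM total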

inhibition, active:
Nc1nonc1-c1nc2ccccc2n1Cc1ccc(F)cc1 79.6%

inhibition, inactive:
C=CCNC(=O)c1cc(-c2ccccc2O)on1 -1.28%
Cc1ccc(Cn2nnc3c(=O)n(CC(=O)N4CCCCC4)cnc32)cc1 -4.83%
COC(=O)C1=C(C)NC(=O)NC1/C=C/c1ccccc1 (stereo not drawn) 4.12%
O=C(NCc1cccnc1)c1ccc(CS(=O)(=O)c2ccc(Br)cc2)o1 3.93%
CC1Oc2ccccc2N(Cc2cccnc2)C1=O (stereo not drawn) 4.41%
CCCC(CCC(=O)OC)(C(=O)OCC)c1csc(N)n1 (stereo not drawn) 6.54%
CCc1ccc(-c2nnn(Cc3nc4ccccc4s3)n2)cc1 4.33%
Cc1nnc(SCC(=O)NCc2ccccc2)s1 -1.96%
Cc1ccc(SCCN2C(=O)NC(C)(C)C2=O)cc1 3.79%
O=C(CSc1nnc(-c2ccco2)n1Cc1ccccc1)NC(=O)NCc1ccco1 -0.985%
CCN(CC)P(=O)(/C(Cl)=C\Nc1c(C)n(C)n(-c2ccccc2)c1=O)N(CC)CC -1.45%
COC(=O)Nc1ncc(CN2C(=O)c3ccccc3C2=O)s1 -2.69%
c1ccc2[nH]c(-c3nc4ccccc4[nH]3)nc2c1 -5.47%
COc1ccc2c(c1)C=CC1(O2)N(CCO)c2ccccc2C1(C)C (stereo not drawn) 2.88%
COc1ccc(C)c(Cn2c(-c3nonc3N)nc3ccccc32)c1 19.5%
Cc1ccc(C)c(S(=O)(=O)n2cnc3ccccc32)c1 -4.15%
CC(C)(C)NC(=O)NC(=O)COC(=O)Cn1c(C(F)(F)F)nc2ccccc21 0.995%
O=C(Nc1ccc(Cl)cc1)c1ccsn1 -2.12%
O=C(O)CCN1C(=O)CC2(CCCCC2)C1=O -0.755%
Cc1ccc2cc3cc(C(=O)N4CCCCCC4)oc3nc2c1 3.89%
CC1=CC(C)(C)N(C(=O)CSc2nnc(-c3ccccc3)o2)c2ccc(C)cc21 1.93%
Cc1ccc(C(=O)NCC(=O)O)cc1S(=O)(=O)N1CCCCC1 1.96%
Cc1ccc(S(=O)(=O)N(C)CC(=O)N2CCc3ccccc32)cc1 -2.02%
C=CCn1c(SCc2cc(C(=O)OC)c(C)o2)nnc1-c1ccncc1 -5.06%
CC(C)(C)Nc1c(N)c(=O)oc2ccccc12 1.79%
COc1ccc(OC)c(NC(=O)CSc2nc3cccnc3n2C)c1 -8.48%
CC1=NCCN1S(=O)(=O)c1ccc(Br)c(C)c1 -3%
Cc1ccc(C(=O)CSc2nnc(Cn3nnc4ccccc43)n2C)cc1 -0.39%
COC(=O)[C@H](CCSC)NC(=O)Nc1ccc(OC)cc1 1.64%
C=C1c2cc(CC)ccc2NC(=O)N1c1ccc(C)cc1 5.66%
COc1ccc(OC)c(CNC(=O)CCc2nc(-c3cccs3)no2)c1 -0.11%
O=C1CC(c2ccccc2)C(=O)N1c1cccc(O)c1 (stereo not drawn) -1.1%
Cc1nc2cc(S(=O)(=O)C(F)(F)F)ccc2s1 1.09%
CCCc1nc(N)nc2c1C(=O)CC(C)(C)C2 3.17%
CCOc1cc(-c2nc3cc(C)ccn3c2NCC2CCCO2)ccc1O (stereo not drawn) -4.66%
Cn1cccc1Cc1nnc(SCC(=O)NCCc2ccccc2)n1-c1ccc(F)cc1 4.42%
O=C(NCCSc1ccccc1)c1ccco1 5.3%
COc1nc(NCc2ccc(Cl)cc2)nc(OC)n1 6.46%
O=C1c2oc3ccc(Br)cc3c(=O)c2C(c2cccc(F)c2)N1CCO (stereo not drawn) -5.69%
COC(=O)c1c(NC(=O)CCN2CCOCC2)sc2c1CCCC2 3.41%
Cc1ccc(C(C(=O)NC2CCCC2)N(Cc2ccco2)C(=O)CCC(=O)Nc2ccccn2)cc1 (stereo not drawn) 3.21%
COc1ccc(-c2nc(CS(=O)CC(=O)N3CCc4ccccc4C3)c(C)o2)cc1 (stereo not drawn) 4.29%
CN1CCN(C(=O)C2C3C=CC(C3)C2C(=O)O)CC1 (stereo not drawn) 5.22%
O=c1cc(CO)oc(CN2CCC(Cc3ccccc3)CC2)c1O -2.05%
O=c1c2c(nc3n1CCCCC3)sc1c(O)cccc12 5.69%
COc1ccc(C(C)=O)cc1COC(=O)Cn1cnc2ccccc2c1=O -0.265%
CCn1c(COc2cccc(OC)c2)nnc1SCC(=O)N1CCOCC1 2.62%
